Source: PubChem (several laboratories)
Compounds with a hit are over-represented: about 5.4% of the library has one in this group of screens.
CSC inhib = cancer stem cell viability inhibitors, primary screen, luminescence; cancer stem cell-like cells viability; inhibition, % at 7.5 µM; actives 1.1% (n = 300,000); in the data active means inhibition above about 75%; inconclusive means no clear call, values can overlap the other calls; tested in HMLE shEcad cells
MPTP block = mitochondrial permeability transition pore inhibitors, primary screen, biochemical, isolated mouse mitochondria, absorbance; Ca2+ swelling absorbance, 30 min; inhibition, % at 10 µM; actives 1.4% (n = 360,000); AID 602449, 2012;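 active means inhibition of 50% or more, scaled per plate between neutral and stimulator controls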
Mdm2 MdmX PPI = inhibitors of human Mdm2-MdmX association, primary screen, cell-based, luminescence, split luciferase, SaOS-2, uHTS; AID 485346, 2010; SaOS-2 split-luciferase Mdm2/MdmX complementation; actives 3% (n = 330,000); inhibition, % at 8 µM; Protein Mdm4 (Homo sapiens) + E3 ubiquitin-protein ligase Mdm2 (Homo sapiens), …;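 active means inhibition of at least 50% at 8 µM in the primary screen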
Target sequence (O15151 whole entry, looked up): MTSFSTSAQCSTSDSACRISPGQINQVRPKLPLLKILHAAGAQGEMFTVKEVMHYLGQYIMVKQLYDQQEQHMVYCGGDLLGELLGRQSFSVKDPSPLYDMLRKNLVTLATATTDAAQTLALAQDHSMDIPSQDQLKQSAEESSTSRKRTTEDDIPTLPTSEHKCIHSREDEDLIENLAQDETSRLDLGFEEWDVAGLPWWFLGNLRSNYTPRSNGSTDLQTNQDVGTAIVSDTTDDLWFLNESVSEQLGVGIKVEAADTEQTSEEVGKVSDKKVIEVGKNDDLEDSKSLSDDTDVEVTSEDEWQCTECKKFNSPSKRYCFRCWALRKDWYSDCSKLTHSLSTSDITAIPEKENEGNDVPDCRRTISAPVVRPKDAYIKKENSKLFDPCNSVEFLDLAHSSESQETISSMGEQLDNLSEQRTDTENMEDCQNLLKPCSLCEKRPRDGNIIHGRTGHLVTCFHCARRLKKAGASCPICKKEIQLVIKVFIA
Target sequence (Q00987 whole entry, looked up): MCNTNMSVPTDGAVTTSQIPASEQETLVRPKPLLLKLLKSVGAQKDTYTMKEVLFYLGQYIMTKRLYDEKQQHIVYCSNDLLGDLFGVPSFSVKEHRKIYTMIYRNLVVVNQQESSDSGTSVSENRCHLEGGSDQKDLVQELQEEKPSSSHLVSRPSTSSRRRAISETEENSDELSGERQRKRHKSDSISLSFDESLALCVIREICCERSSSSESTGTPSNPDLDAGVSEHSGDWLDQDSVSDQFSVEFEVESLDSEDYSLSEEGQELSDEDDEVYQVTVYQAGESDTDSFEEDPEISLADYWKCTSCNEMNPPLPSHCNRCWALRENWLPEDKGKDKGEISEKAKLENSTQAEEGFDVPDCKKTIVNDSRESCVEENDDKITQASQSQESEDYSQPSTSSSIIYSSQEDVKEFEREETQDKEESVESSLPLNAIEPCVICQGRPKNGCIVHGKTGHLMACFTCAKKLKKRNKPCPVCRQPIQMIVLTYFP
Beta apoptosis = inhibitors of cytokine-induced beta cell apoptosis, primary screen, luminescence. AID 435005, 2010. actives 0.8% (n = 300,000). INS-1E cytokine-induced death, ATP luminescence, 48 h; percent of positive-control rescue, neutral wells zero. protection from apoptosis, % (concentration not given with the values);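 active means Every replicate reaches about 75%, or at least half do and their mean reaches it too, limit read from the data; inconclusive means At least half of replicates reach the limit but their mean does not; inactive means Under half of replicates reach the limit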;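 further: higher means more ATP so stronger rescue from cytokine killing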
Calb FLC = C. albicans growth inhibition with fluconazole, primary screen, CaCi-2 strain, Alamar Blue fluorescence. growth inhibition, % (concentration not given with the values). AID 1979, 2009. actives 0.57% (n = 300,000). C. albicans CaCi-2 (fluconazole-resistant clinical isolate) + fluconazole, 48 h;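 active means growth inhibition above about 58% in most replicates, limit read from the data, passing the limit was not always enough; inconclusive means exactly half the replicates above a set limit; inactive means most replicates below a set limit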;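 further: all wells also contain fluconazole at 8 µg/ml as a sub-toxic cotreatment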
SKKanGAS inh = S. pyogenes SKKanGAS growth inhibitors in kanamycin, primary screen, streptokinase expression inhibitor project, SKKanGAS strain, BacTiter-Glo luminescence; AID 1662, 2009; actives 1.3% (n = 300,000); inhibition, % at 7.5 µM; 6 h;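 active means mean replicate score, as percent of positive control median, at least 50; inconclusive means mean below 50 but one replicate at or above 50; inactive means mean and every replicate below 50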;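 further: strain carries kanamycin resistance gene driven by streptokinase promoter and grows in 40 µg/ml kanamycin; loss of luminescence reflects streptokinase promoter inhibition or plain growth inhibition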
MPTP counter = fluorescence retest of MPTP screen hits in isolated mitochondria, single concentration. shares compounds with MPTP block. membrane potential, Rhodamine 123 fluorescence. inhibition, % at 10 µM. actives 78% (n = 5,000). AID 624504, 2012; in the data active means inhibition above about 22%
MPTP abs DR = mitochondrial permeability transition pore inhibitors, dose response, biochemical, absorbance, uHTS hits | IC50, µM | actives 58% (n = 780) | AID 651561, 2012 | isolated mitochondria swelling | shares compounds with MPTP block; in the data active means IC50 below about 20 µM
MPTP counter DR = fluorescent counter-screen in isolated mitochondria, dose response, counter-screen for MPTP inhibitor project, biochemical, fluorescence, uHTS hits. AID 651564, 2012. actives 49% (n = 780). isolated mitochondria counterscreen, fluorescence read-out. IC50, µM. shares compounds with MPTP block; in the data active means IC50 below about 80 µM
Numbers stand for hits.

O=C(NCCc1ccc(F)cc1)Nc1ccc([N+](=O)[O-])cc1 was read as CSC inhib inactive, MPTP block 82, Mdm2 MdmX PPI inactive, Beta apoptosis inactive, Calb FLC inactive and MPTP counter 79.
Screening N#CCCN(C(=O)COC(=O)c1nc(Cl)ccc1Cl)c1ccccc1 returned CSC inhib inactive, MPTP block inactive, Mdm2 MdmX PPI inactive, Beta apoptosis inactive, Calb FLC inactive and SKKanGAS inh inactive.
Screening N/C(=N\S(=O)(=O)c1cc(C(F)(F)F)cc(C(F)(F)F)c1)c1ccc(Cl)cc1 returned CSC inhib inactive, MPTP block 83, Mdm2 MdmX PPI inactive, Beta apoptosis inactive, Calb FLC inactive, SKKanGAS inh inactive and MPTP counter 88.
C=CCOc1ccc(C(=O)Nc2ccc3c(c2)n(C)c(=O)n3C)cc1 was read as CSC inhib inactive, MPTP block inactive, Mdm2 MdmX PPI inactive, Beta apoptosis inactive, Calb FLC inactive and SKKanGAS inh inactive.
Cc1cc(Nc2ccc(F)c(F)c2)nc(-c2ccccc2O)n1 was read as CSC inhib inactive, MPTP block 90, Mdm2 MdmX PPI inactive, Beta apoptosis inactive, Calb FLC inactive, SKKanGAS inh inactive and MPTP counter 60.
For CCOC(=O)[C@@H]1[C@H]2COc3ccccc3[C@@H]2N2C(=O)N(c3cccc(Cl)c3)C(=O)[C@@]12C the results were CSC inhib inactive, MPTP block 88, Mdm2 MdmX PPI inactive, Beta apoptosis inactive, Calb FLC inactive, SKKanGAS inh inactive and MPTP counter 100.
For CC(C)(C)c1cc(C(=O)Nc2ccc(F)cc2)n(Cc2ccc(F)cc2)n1 the results were CSC inhib inactive, MPTP block 80, Mdm2 MdmX PPI inactive, Beta apoptosis inactive, Calb FLC inactive, SKKanGAS inh inconclusive and MPTP counter 87.
O=C(CCN1CCN(Cc2ccccc2)CC1)Nc1ccc(OCc2ccccc2)cc1 was read as CSC inhib inactive, MPTP block 86, Mdm2 MdmX PPI inactive, Beta apoptosis inactive, Calb FLC inactive, SKKanGAS inh inactive, MPTP counter inactive, MPTP abs DR 7.3 and MPTP counter DR 13.
O=C(Nc1nc(-c2ccccc2)cs1)C1CCCN(S(=O)(=O)c2cccc([N+](=O)[O-])c2)C1 (configuration not stated) was read as CSC inhib inactive, MPTP block inactive, Mdm2 MdmX PPI inactive, Calb FLC inactive and SKKanGAS inh inactive.
For COC(=O)/C(C#N)=C/c1c(N2CCN(c3ccccc3)CC2)nc2c(C)cccn2c1=O the results were MPTP block inactive, Mdm2 MdmX PPI inactive, Calb FLC inactive and SKKanGAS inh inactive.
For NS(=O)(=O)c1ccc(CNc2ncnc3sccc23)cc1 the results were CSC inhib inactive, MPTP block inactive, Mdm2 MdmX PPI inactive, Beta apoptosis inactive, Calb FLC inactive and SKKanGAS inh inactive.
Screening CCCCc1nc(Cl)c(C#N)c2c1CCC2 returned CSC inhib inactive, MPTP block inactive, Mdm2 MdmX PPI inactive, Beta apoptosis inactive, Calb FLC inactive and SKKanGAS inh inactive.
`C=CC[n+]1c(-c2ccc(OCC)cc2)csc1NNC(=O)Nc1ccccc1` gave CSC inhib inconclusive, MPTP block 66, Mdm2 MdmX PPI inactive, Beta apoptosis 99, Calb FLC inactive, SKKanGAS inh inactive and MPTP counter 79.
